ALDH1A1 inh – blocks purified human ALDH1A1 activity; hit rate 7.3% among 220,000; Potency, µM (doses to about 75.3 µM), for the others: at the highest dose activity, negative = inhibition, usual class: inhibitors; AID 1030; Purified ALDH1A1, NADH fluorescence, propionaldehyde substrate; P00352; active = well fitted inhibition curve with a large enough effect, not every such curve was filed as active; inconclusive = small, poorly fitted or top-dose-only effect, or another doubt; inactive = no such curve, though single readings can be large or run the other way;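 also: plate controls were no enzyme wells and a reference inhibitor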
Tau fibril ThT – tau fibrillization inhibition (ThT binding); recombinant tau K18 P301L, heparin-induced fibrillization, ThT fluorescence; Potency, µM (top dose mostly 57.4 µM), for inactives: at the highest dose activity, negative = inhibition, hits mostly inhibitors; hit rate 2.1% among 270,000; P10636; also: nearly all actives have a fitted effect of over 55% in size
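Recombinant human tau K18 fragment […] carrying P301L, 15 uM unlabeled plus 0.24 uM Alexa 594-labeled, was fibrillized with 20 uM heparin in 100 mM sodium acetate pH 7 for 6 hr at 37 C; 30 uM ThT fluorescence read after 1 hr.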
Tau fluor cs – counter-screen for tau fibril formation inhibitors; tau K18 P301L (four-repeat tau fragment) Alexa594 fluorescence, heparin fibrillization; Potency, µM (titrated, usually from 57.7 µM), for inactives: at the highest dose activity change, negative = decrease; AID 1463; hit rate 0.93% among 280,000; also: nearly all actives have a fitted effect of over 55% in size
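Human K18 P301L tau (15 uM unlabeled plus 0.24 uM Alexa 594-labeled, final) in 100 mM sodium acetate pH 7 was mixed with compound and 20 uM heparin and incubated 6 hr at 37 C.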
Tau FP inhib – blocks human tau fibril formation measured by polarization. P10636. K18 P301L tau heparin fibrillization, Alexa594 FP, 6 h. Potency, µM (top dose mostly 57.7 µM), without a hit: at the highest dose activity, negative = inhibition, most hits filed as inhibitors. hit rate 0.39% among 280,000. AID 1468; also: nearly all actives have a fitted effect of over 55% in size
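Steps: dispense K18 P301L tau (15 uM plus 0.24 uM Alexa 594 tracer, final) in pH 7 sodium acetate; add compound; add heparin (20 uM final); incubate 6 hr, 37 C; add ThT (30 uM final); after 1 hr ambient, read FP.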
HPGD block – inhibitors of human 15-hydroxyprostaglandin dehydrogenase (HPGD) | Potency, µM, for inactives: at the top dose activity change, negative = inhibition, usual class: inhibitors | hit rate 4.3% among 150,000 | AID 894 | purified HPGD, NADH fluorescence kinetic, PGE2 substrate | P15428; active = well fitted inhibition curve with a large enough effect, not every such curve was filed as active; inconclusive = small, poorly fitted or top-dose-only effect, or another doubt; inactive = no such curve, though single readings can be large or run the other way
Target sequence (P15428 whole entry, looked up): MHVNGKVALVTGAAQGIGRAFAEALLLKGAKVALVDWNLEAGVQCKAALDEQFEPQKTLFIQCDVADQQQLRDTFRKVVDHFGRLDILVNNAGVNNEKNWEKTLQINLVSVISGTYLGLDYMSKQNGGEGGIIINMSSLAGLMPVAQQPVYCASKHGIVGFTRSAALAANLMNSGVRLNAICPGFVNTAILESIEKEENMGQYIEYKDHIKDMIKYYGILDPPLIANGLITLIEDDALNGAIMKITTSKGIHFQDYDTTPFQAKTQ
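20 nM HPGD preincubated 15 min at room temperature with compound in 50 mM Tris-HCl pH 8, 0.01% Tween 20. Started with 1 mM NAD+ and 30 uM prostaglandin E2; NADH fluorescence (360/450 nm) read 5 times over 30-s intervals, last minus first.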
NPSR antagonist – antagonists of human neuropeptide S receptor cAMP signaling; AID 1461; hit rate 1% among 220,000; CHO-NPSR cells, cAMP TR-FRET, antagonist mode; Potency, µM (top dose mostly 38.3 µM), for the others: top-dose activity change, negative = inhibition, usual class: inhibitors; also: nearly all actives have a fitted effect of over 50% in size
Target sequence (Q6W5P4 whole entry, looked up): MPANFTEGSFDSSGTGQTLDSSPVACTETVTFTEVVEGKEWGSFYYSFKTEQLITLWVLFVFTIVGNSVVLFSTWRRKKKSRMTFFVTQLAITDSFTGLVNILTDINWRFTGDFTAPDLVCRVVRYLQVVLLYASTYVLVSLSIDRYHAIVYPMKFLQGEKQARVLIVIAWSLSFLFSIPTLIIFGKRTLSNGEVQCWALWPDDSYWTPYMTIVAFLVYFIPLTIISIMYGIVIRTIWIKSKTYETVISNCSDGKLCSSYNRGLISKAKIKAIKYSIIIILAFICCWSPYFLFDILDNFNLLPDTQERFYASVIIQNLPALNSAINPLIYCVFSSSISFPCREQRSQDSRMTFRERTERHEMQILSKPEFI
Starred values were filed as active, the others as inactive; ? = inconclusive; · = no result shown; ! = repeats disagree; [ ] = dose if it differs, or a comment. An excerpt weighted towards active compounds, which were near 9.5% of everything screened. Unless noted, calls follow the shape of the dose curve; as a rule, active = well fitted curve in the direction sought with a large enough effect; inconclusive = small, poorly fitted or top-dose-only effect, or another doubt; inactive = no such curve, though single readings can be large; an effect the other way counts as inactive or inconclusive. Unless noted, % is scaled to controls: 0 for no effect and ±100 for the full control effect; potency is read from the fitted curve at half-maximal effect.

SMILES	ALDH1A1 inh	Tau fibril ThT	Tau fluor cs	Tau FP inhib	HPGD block	NPSR antagonist
N#Cc1c(/N=C/c2cccs2)sc2c1CCC2	?	2.8µM*	-23%	-3%	20µM*	-20%[46.1 µM]
CCCCN(CC)C(=O)c1nn(C)c2c1CSc1ccccc1-2	·	-7%	14µM*[quencher]	?	·	·
CN(C)c1ccc(S(=O)(=O)c2ccc(Cl)cc2)cc1	?	-9%	-11%	-7%	?	-18%[46.1 µM]
COc1ccc(NC(=O)N2CC[C@@]3(CCCN(C(=O)c4c(C)noc4C)C3)C2)cc1	?	·	·	·	-5%	·
CC(=O)c1cccc(NC(=O)Cn2c(=O)oc3cc(S(=O)(=O)NCc4ccccc4)ccc32)c1	·	-5%	-5%	?	·	·
COc1cccc2c(SCC(=O)N/N=C/c3ccc(O)cc3O)cc(C)nc12	28µM*	?	-28%	-5%	·	1%
COc1ccc(C(=O)N/N=C(\C)c2ccc3c(c2)C2C=CCC2C(c2ccccc2)N3)cc1 (stereo not drawn)	11µM*	13µM*	?	-4%	-23%	-1%
CC(C)C[C@H](N)CSSC[C@@H](N)CC(C)C	2%	5µM*	-15%	?	-3%	-15%[46.1 µM]
CCOC(=O)C1=C(C)NC(=S)NC1c1ccco1 (stereo not drawn)	·	-16%	-11%	-4%	·	10%[7.67 µM]
CCCCC1=CC2=C(c3ccco3)C(=O)C(C)(OC(=O)c3ccc(OC)cc3)C(=O)C2=CN1Cc1ccccc1 (stereo not drawn)	1%[13.5 µM]	13µM*!	2%[11.6 µM]	5%[11.6 µM]	-8%	-52%
S=c1[nH]nc(COc2ccccc2)n1/N=C/c1ccc(Br)s1	?	?	?	4%	10µM*	-17%[46.1 µM]
COc1cc(/C=N\Nc2nc3ccccc3[nH]2)cc(OC)c1OC	?	?	5%	-3%	?	-16%[46.1 µM]
CCc1ccc(-c2nn(CC(=O)Nc3ccccc3C)c3c2cnc2ccc(C)cc23)cc1	·	-2%	-1%	-5%	·	·
O=C(Nc1nc2c(F)cccc2s1)c1ccc2c(c1)OCCO2	·	-8%	?	?	·	·
COc1cccc(NC(=O)CSc2ncnc3c2oc2ccccc23)c1	-3%	-13%	?	?	-14%	?
Cc1cc(NC(=O)CSc2nnnn2-c2ccccc2)no1	16µM*	2%	0%	1%	·	-2%
Cc1ccc(S(=O)(=O)NCc2ccc(C(=O)N3CCCC3)cc2)cc1	?	-5%	6%	1%	20µM*	13%
CC(=O)OC1CC(C)OC(C)O1 (stereo not drawn)	9%	·	·	·	1%	·
COC(=O)[C@@H]1C[C@@H]2CC[C@@H](O)C[C@@H]2N1Cc1ccc(C)s1	2%	-10%	-10%	6%	-8%	·
CC1(C)CC(=O)C=C(N=CC2=C(O)CC(C)(C)CC2=O)C1	8.9µM*	4%	-3%	-18%	-14%	-30%[46.1 µM]
Cc1nn(Cc2noc(C(=O)NC(C)c3ccccc3)n2)c(C)c1Br (stereo not drawn)	·	4%	-12%	0%	·	·
CN(C)c1ccc(-c2ccc3ncnc(NCc4ccccc4)c3c2)cc1	?	?	10µM*[quencher]	?	?	·
Cc1[nH][nH]c(=O)c1C(c1ccc(-c2cccc(Cl)c2)o1)c1c(C)[nH][nH]c1=O	·	·	?	?	·	5%
COc1ccccc1-n1nnnc1SCc1ccccc1	?	-10%	-11%	-7%	-12%	9%[46.1 µM]
CC(=O)N1CSCC1C(=O)NNS(=O)(=O)c1ccccc1 (stereo not drawn)	·	5%	0%	-3%	·	-8%[7.67 µM]
SMILES	ALDH1A1 inh	Tau fibril ThT	Tau fluor cs	Tau FP inhib	HPGD block	NPSR antagonist
CCCCN(C)C(=O)c1nc2ccccn2c1CN1CCN(c2ccccn2)CC1	-1%	-13%	-16%	-8%	·	-3%
CCOC(=O)c1c(N2C(=O)C3C4C=CC(C4)C3C2=O)sc2c1CCC(C)C2 (stereo not drawn)	?	-15%	-14%	14%	-3%	-28%
O=C(CN1CCc2ccccc2C1)N1CCN(S(=O)(=O)c2ccccc2)CC1	?	-6%	-4%	5%	-1%	-9%[46.1 µM]
O=C(O)c1ccc(N2CCCCC2)cc1	2%	0%	2%	-4%	-14%	1%[46.1 µM]
Cc1cc(Nc2cccc(O)c2)c2cccc(Br)c2n1	·	-12%	?	5%	·	·
O=C(CSc1ccsc1[N+](=O)[O-])NCc1ccccc1	3.2µM*	12%	5%	9%	·	-6%
CCC(CC)c1nnc(NC(=O)Cc2ccccc2[N+](=O)[O-])s1	20µM*	-12%	-16%	6%	·	9%
NC(=S)n1[nH]c(-c2ccc([N+](=O)[O-])cc2)c(N=Nc2ccc(O)cc2)c1=O	?	3.2µM*	?	15%	-29%	?
Cc1ccnc(N2C(=O)c3cccc4c([N+](=O)[O-])ccc(c34)C2=O)c1	-8%	?	?	1%	-22%	10µM*
CCOC(=O)c1cccc(NC(=O)CSc2ncc3c(n2)-c2ccc(Cl)cc2N(Cc2ccccc2)S3(=O)=O)c1	·	9%	?	?	·	·
Cc1ccc2[nH]c(=O)c(CN(CCCO)S(=O)(=O)c3c(C)ccc4nsnc34)cc2c1	13µM*	-6%	-2%	2%	-9%	-18%[46.1 µM]
CCC1CSC(Nc2ccc(C(=O)/C=C/c3ccc(OC)c(OC)c3)cc2)=N1 (stereo not drawn)	?	?	-23%	-4%	18µM*	-22%
Fc1ccccc1C(NCCc1ccc(Cl)cc1)c1nnc(-c2ccccc2)o1 (stereo not drawn)	·	?	-15%	-1%	·	·
Cc1[nH]c2ccccc2c1/C=N/Nc1nncn1N	?	14µM*	?	-5%	·	-21%
Cc1cc(C)cc(OCC(=O)NCC2CCCO2)c1 (stereo not drawn)	-4%	-3%	-5%	-4%	16µM*	-6%[46.1 µM]
COc1ccc(OC)c(NC(=O)c2oc3c(c2C)-c2nn(Cc4ccc(Cl)cc4)cc2CC3)c1	·	-7%	-22%	-5%	·	·
COc1cc2c(cc1OC)C1(C)N(CC2)C(C(C)=O)=NN1c1ccc(Cl)cc1 (stereo not drawn)	·	10µM*	?	16%	·	30%
O=C(Nn1c(O)c(C=C2N=c3ccccc3=N2)sc1=S)c1ccccc1	-5%	14µM*	14µM*[quencher]	-2%	-10%	-15%[46.1 µM]
COc1cccc(OC)c1C(=O)NNC(=O)c1cccc(COc2ccc3c(c2)CCC3)c1	20µM*	?	-19%	1%	-6%	-11%[46.1 µM]
O=C(Nc1cccc(F)c1)N1CC2(CCN(S(=O)(=O)c3ccccc3)CC2)C1	0%	·	·	·	-7%	·

Assay outcomes deposited in PubChem BioAssay by National Center for Advancing Translational Sciences (NCATS).
